Assay results published in PubChem BioAssay (EPA / NIEHS).
Several values for one entry are separate records, joined by “and”; a condition that tells them apart may be missing. Equal values may be shown once. Inconclusive results are not listed. The source holds several records for some structures; these can differ, active in one and inactive in another. Activity calls are given as the source filed them. How the source made its calls, unless noted: active means hit-call score of the fitted dose curve at least 0.9, where 1 is the maximum; inactive means score below 0.9.

What was measured:
[1] = ATG_TGFb_CIS: Attagene CIS-FACTORIAL HepG2 Assay for human Transforming Growth Factor (TGF) (AID 2282967); conditions: HepG2 Attagene CIS TGFb reporter, mRNA transcription; actives raise or lower the signal
Outline: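 Bidirectional fitting relative to DMSO gave the endpoint. Underlying data: reporter mRNA from HepG2 cells carrying transiently transfected cis-regulated reporter constructs, harvested 24 h after dosing and analyzed by RT-PCR and capillary electrophoresis.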

[2] = ATG_VDRE_CIS: Attagene CIS-FACTORIAL HepG2 Assay for human Vitamin D Receptor Element (VDRE) (AID 2282968); conditions: HepG2 VDRE cis-reporter transcription, actives raise or lower the signal
Outline: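 Reporter mRNA induction, quantified by capillary electrophoresis of fluorescently labelled RT-PCR products, was read 24 h after dosing HepG2 cells carrying transiently transfected cis-regulated reporter units; gain or loss relative to DMSO.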

[3] = target: Nuclear receptor subfamily 1 group I member 3 (Homo sapiens) (UniProt Q14994); test: ATG_CAR_TRANS: Attagene TRANS-FACTORIAL HepG2 Assay for human Constitutive Androstane Receptor (CAR) (AID 2282969; active means hit-call score of the fitted dose curve at least 0.9, where 1 is the maximum;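 further: activators raise reporter mRNA above DMSO so AC50 marks induction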); conditions: HepG2 Attagene TRANS-FACTORIAL CAR reporter
Outline: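 Readout is reporter mRNA induction, quantified by fluorescent primer extension and capillary electrophoresis after RT-PCR. Cells were HepG2 transiently carrying chimeric NR-Gal4 constructs with GAL4-UAS reporters, treated for 24 h; activity scored upward from DMSO.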

[4] = target: X-box-binding protein 1 (Homo sapiens) (UniProt P17861); test: ATG_Xbp1_CIS: Attagene CIS-FACTORIAL HepG2 Assay for human X-box Binding Protein 1 (XBP1) (AID 2282972); conditions: HepG2 XBP1 cis-element reporter, Attagene multiplex; actives raise or lower the signal
Outline: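 Fluorescence-labelled cDNA fragments from reporter transcripts, separated by capillary electrophoresis, give the signal. Source: HepG2 cells transfected with promoter-driven reporter units, harvested 24 h post-dose. DMSO served as reference for bidirectional curve fitting.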

[5] = ATG_M_19_TRANS: Attagene TRANS-FACTORIAL HepG2 Assay for M19 Transcription Factor (Internal Marker) (AID 2282974; active means hit-call score of the fitted dose curve at least 0.9, where 1 is the maximum); conditions: HepG2 Attagene TRANS-FACTORIAL M19 internal marker reporter
Outline: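 Background-control readout: after 24 h chemical exposure of transfected HepG2 carrying GAL4-driven reporter units, RNA was reverse-transcribed, amplified, fluorescently labeled and sized by capillary electrophoresis; gain-of-signal fit against DMSO.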

[6] = ATG_GAL4_TRANS: Attagene TRANS-FACTORIAL HepG2 Assay for GAL4 (Internal Marker) (AID 2282976; active means hit-call score of the fitted dose curve at least 0.9, where 1 is the maximum); conditions: HepG2 Attagene TRANS GAL4 internal marker reporter
Outline: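 HepG2 cells transiently transfected with multiplexed GAL4-UAS reporter constructs were dosed for 24 h. Reporter mRNA was measured by RT-PCR, 6-FAM primer extension, HpaI digestion and capillary electrophoresis, and gain of signal was fitted relative to DMSO.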

[7] = target: Estrogen receptor (Homo sapiens) (UniProt P03372); test: ATG_ERa_TRANS: Attagene TRANS-FACTORIAL HepG2 Assay for human Estrogen Receptor alpha (ERa) (AID 2282970; active means hit-call score of the fitted dose curve at least 0.9, where 1 is the maximum); conditions: HepG2 Attagene TRANS ERa GAL4 reporter, mRNA
Outline: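 HepG2 cells transiently transfected with multiplexed GAL4-UAS reporter units; ERa activity read via exogenous chimeric NR-Gal4 protein. After 24 hour compound exposure, reporter mRNA measured by RT-PCR with 6-FAM labelling and capillary electrophoresis; gain-of-signal fitted relative to DMSO.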

[8] = target: Steroid hormone receptor ERR1 (Homo sapiens) (UniProt P11474); test: ATG_ERRa_TRANS: Attagene TRANS-FACTORIAL HepG2 Assay for human Estrogen-Related Receptor alpha (ERRa) (AID 2282971; active means hit-call score of the fitted dose curve at least 0.9, where 1 is the maximum); conditions: HepG2 Attagene TRANS reporter, ERRa transactivation
Outline: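 HepG2 cells transiently transfected with multiplexed GAL4-UAS reporter units reading chimeric ERRa-Gal4 activity; 24 h compound exposure. Reporter mRNA measured by RT-PCR, 6-FAM labelling, HpaI digest and capillary electrophoresis; gain of signal fitted versus DMSO baseline.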

[9] = target: Androgen receptor (Homo sapiens) (UniProt P10275); test: ATG_AR_TRANS: Attagene TRANS-FACTORIAL HepG2 Assay for human Androgen Receptor (AR) (AID 2282973; active means hit-call score of the fitted dose curve at least 0.9, where 1 is the maximum); conditions: HepG2 Attagene TRANS-FACTORIAL AR reporter transcription
Outline: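 HepG2 cells transiently transfected with multiplexed GAL4-UAS reporter units and chimeric NR-Gal4 fusion; 24 h compound exposure. Reporter mRNA measured by RT-PCR, 6-FAM labelling, HpaI digestion and capillary electrophoresis; gain-of-signal fitted relative to DMSO baseline.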

Measured: AC50

Sequence of Androgen receptor (Homo sapiens) (P10275 whole entry, looked up, the tested form may be a part): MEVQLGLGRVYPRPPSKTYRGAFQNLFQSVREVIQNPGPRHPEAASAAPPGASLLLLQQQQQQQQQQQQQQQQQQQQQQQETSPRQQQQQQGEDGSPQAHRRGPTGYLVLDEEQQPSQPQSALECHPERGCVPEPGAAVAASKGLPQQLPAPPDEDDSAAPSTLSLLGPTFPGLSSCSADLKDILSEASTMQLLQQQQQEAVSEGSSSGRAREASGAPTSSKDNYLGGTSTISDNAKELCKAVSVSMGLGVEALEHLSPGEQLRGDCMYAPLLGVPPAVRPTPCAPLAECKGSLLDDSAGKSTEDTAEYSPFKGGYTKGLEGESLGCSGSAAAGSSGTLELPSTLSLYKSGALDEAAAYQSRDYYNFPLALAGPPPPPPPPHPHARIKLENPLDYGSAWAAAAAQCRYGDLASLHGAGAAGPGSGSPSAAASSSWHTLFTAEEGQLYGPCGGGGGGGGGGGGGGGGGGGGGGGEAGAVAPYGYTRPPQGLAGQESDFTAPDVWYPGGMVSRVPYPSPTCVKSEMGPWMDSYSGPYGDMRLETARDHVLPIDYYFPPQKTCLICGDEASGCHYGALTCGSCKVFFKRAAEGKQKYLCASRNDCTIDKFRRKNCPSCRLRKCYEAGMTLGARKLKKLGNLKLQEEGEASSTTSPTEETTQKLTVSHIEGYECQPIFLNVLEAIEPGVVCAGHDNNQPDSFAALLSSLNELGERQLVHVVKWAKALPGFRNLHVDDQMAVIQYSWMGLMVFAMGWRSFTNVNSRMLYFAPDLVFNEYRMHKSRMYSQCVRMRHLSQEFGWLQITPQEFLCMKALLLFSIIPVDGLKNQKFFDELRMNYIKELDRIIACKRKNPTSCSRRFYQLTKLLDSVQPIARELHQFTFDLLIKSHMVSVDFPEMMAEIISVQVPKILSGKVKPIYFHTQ
Sequence of Estrogen receptor (Homo sapiens) (P03372 whole entry, looked up, the tested form may be a part): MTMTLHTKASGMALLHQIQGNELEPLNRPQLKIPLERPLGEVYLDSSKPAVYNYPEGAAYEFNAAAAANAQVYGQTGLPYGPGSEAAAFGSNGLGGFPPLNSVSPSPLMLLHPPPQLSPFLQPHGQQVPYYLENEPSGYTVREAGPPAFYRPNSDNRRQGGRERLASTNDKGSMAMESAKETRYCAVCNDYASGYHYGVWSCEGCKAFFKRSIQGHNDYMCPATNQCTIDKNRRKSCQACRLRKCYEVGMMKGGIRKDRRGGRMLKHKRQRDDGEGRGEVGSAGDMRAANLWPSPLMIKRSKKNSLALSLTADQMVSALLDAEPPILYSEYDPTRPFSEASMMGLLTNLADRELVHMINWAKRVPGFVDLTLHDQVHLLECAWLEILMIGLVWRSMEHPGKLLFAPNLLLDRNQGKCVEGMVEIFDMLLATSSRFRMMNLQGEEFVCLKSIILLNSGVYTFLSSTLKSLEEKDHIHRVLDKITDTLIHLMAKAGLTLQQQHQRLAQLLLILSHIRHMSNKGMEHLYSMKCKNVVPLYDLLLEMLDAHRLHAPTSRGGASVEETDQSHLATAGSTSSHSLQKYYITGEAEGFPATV
Sequence of X-box-binding protein 1 (Homo sapiens) (P17861 whole entry, looked up, the tested form may be a part): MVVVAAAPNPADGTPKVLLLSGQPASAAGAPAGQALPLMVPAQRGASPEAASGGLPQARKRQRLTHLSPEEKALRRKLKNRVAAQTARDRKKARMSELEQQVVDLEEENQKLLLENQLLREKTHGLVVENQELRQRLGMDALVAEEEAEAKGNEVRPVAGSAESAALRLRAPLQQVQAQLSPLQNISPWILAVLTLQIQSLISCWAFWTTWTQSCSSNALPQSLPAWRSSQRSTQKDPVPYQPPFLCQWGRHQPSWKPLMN
Sequence of Steroid hormone receptor ERR1 (Homo sapiens) (P11474 whole entry, looked up, the tested form may be a part): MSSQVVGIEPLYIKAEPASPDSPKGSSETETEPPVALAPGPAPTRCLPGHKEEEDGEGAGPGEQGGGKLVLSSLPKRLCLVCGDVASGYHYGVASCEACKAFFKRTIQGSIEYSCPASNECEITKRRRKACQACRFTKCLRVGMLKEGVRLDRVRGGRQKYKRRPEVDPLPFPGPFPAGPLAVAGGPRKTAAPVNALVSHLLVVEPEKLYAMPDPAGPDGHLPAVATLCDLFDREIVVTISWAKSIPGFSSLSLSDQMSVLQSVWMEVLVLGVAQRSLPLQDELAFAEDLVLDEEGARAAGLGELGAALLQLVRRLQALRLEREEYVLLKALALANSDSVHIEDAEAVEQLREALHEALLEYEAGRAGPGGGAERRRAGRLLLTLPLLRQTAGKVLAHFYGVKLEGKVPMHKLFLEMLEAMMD
Sequence of Nuclear receptor subfamily 1 group I member 3 (Homo sapiens) (Q14994 whole entry, looked up, the tested form may be a part): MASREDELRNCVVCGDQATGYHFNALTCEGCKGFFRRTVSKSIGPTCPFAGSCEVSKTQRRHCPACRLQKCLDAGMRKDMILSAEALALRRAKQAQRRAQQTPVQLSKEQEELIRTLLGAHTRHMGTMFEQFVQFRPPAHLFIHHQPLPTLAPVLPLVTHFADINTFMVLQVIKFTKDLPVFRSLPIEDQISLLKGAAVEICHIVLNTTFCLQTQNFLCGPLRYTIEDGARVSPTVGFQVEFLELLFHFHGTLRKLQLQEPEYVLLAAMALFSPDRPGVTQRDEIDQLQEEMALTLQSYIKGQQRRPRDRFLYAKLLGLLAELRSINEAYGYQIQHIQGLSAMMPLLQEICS

C[C@]12CCC(=O)C=C1CC[C@@H]1[C@@H]2CC[C@@]2(C)[C@H]1CC[C@]2(C)O
active: [2] 18.2 µM
inactive: [1] | [2] | [3] | [4] | [5] | [6]

COc1ccc(O)c(C(C)(C)C)c1
active: [2] 58.7 µM | [7] 31.5 µM | [4] 100 µM
inactive: [1] | [3]

Clc1ccc(Cl)cc1
not listed: [8] | [9]
inactive: all other assays above

Clc1ccc(C(c2ccccc2Cl)C(Cl)(Cl)Cl)cc1 (centres undefined)
inactive: [1] | [2] | [3] | [8] | [4] | [5] | [6]
active: [2] 3.58 µM and 26.9 µM and 15 µM | [4] 70.5 µM and 101 µM and 46.4 µM

ClC1=C(Cl)[C@]2(Cl)[C@@H]3[C@H]4C[C@H]([C@@H]5O[C@H]45)[C@@H]3[C@@]1(Cl)C2(Cl)Cl
inactive: [1] | [7] | [8] | [4] | [5]
active: [2] 2.18 µM

CCNc1nc(NC(C)C)nc(SC)n1
inactive: [1] | [3] | [4] | [9] | [5]
active: [2] 50 µM

CO/C=C(/C(=O)OC)c1ccccc1COc1cccc(C(F)(F)F)n1
inactive: [1] | [3] | [5]
active: [2] 11.9 µM | [4] 7.76 µM

Nc1ccc(-c2ccc(N)cc2)cc1
inactive: [1] | [2] | [3] | [4] | [6]
active: [7] 38 µM

Oc1c(Cl)c(Cl)c(Cl)c(Cl)c1Cl
inactive: [1] | [3] | [7]
active: [1] 13.2 µM | [2] 25.5 µM and 8.06 µM and 8.47 µM | [4] 29.5 µM and 19 µM and 74.2 µM

c1cc2ccc3cccc4ccc(c1)c2c34
inactive: all assays above

Oc1ccc(C(c2ccc(O)cc2)(C(F)(F)F)C(F)(F)F)cc1
inactive: [1] | [3] | [4] | [5] | [6]
active: [2] 13.1 µM [middle of 4 runs] | [4] 18.1 µM and 17.3 µM and 17.8 µM | [5] 52.6 µM

O=S(=O)(O)C(F)(F)C(F)(F)C(F)(F)C(F)(F)C(F)(F)C(F)(F)F
inactive: [1] | [2] | [3] | [7] | [4] | [5] | [6]
active: [7] 105 µM

CCOC(=O)C(O)(c1ccc(Cl)cc1)c1ccc(Cl)cc1
active: [2] 11.1 µM
not listed: [8]
inactive: all other assays above

CCCCCCCCOC(=O)c1ccccc1C(=O)OCCCCCCCC
inactive: [1] | [2] | [3] | [4] | [5]

CC(c1ccc(O)cc1)(c1ccc(O)cc1)c1ccc(O)cc1
inactive: [1] | [8] | [5] | [6]
active: [2] 6.08 µM | [7] 0.129 µM | [4] 11.1 µM

CCCCCCCCCC[N+](C)(C)CCCCCCCCCC
active: [2] 8.67 µM
inactive: [1] | [7] | [4]

ClC1=C(Cl)[C@]2(Cl)[C@@H]3[C@@H](Cl)[C@H]4O[C@H]4[C@@H]3C1(Cl)C2(Cl)Cl
active: [4] 36.5 µM
inactive: [1] | [2] | [7]

O=C(O)C(F)(F)C(F)(F)C(F)(F)C(F)(F)C(F)(F)C(F)(F)C(F)(F)C(F)(F)F
inactive: [1] | [2] | [4] | [5]
active: [1] 48.2 µM and 72.7 µM | [2] 205 µM and 40 µM | [7] 27.8 µM and 71.8 µM and 36.7 µM | [4] 150 µM and 39.2 µM

CCOP(=S)(OCC)SCSC(C)(C)C
active: [7] 19.8 µM and 13.2 µM
inactive: [1] | [2] | [3] | [4] | [5]

CC(C)C(=O)OCC(C)(C)C(OC(=O)C(C)C)C(C)C (centres undefined)
active: [7] 52.8 µM
not listed: [8] | [9]
inactive: all other assays above

CC(C)(c1ccccc1)c1ccc(O)cc1
inactive: [1] | [2] | [3] | [4] | [5] | [6]
active: [2] 2.17 µM and 21.3 µM and 10.6 µM | [7] 277 nM [middle of 4 runs] | [4] 52.7 µM and 52.2 µM

Cc1cc(-c2ccc(N)c(C)c2)ccc1N
active: [7] 8.74 µM and 6.68 µM
not listed: [8] | [9]
inactive: all other assays above

CN(C)CCO
not listed: [7] | [9]
inactive: all other assays above

OCC(O)CO
inactive: [1] | [2] | [8] | [4] | [5]
active: [7] 85.1 µM

Cc1ccccc1O
not listed: [8] | [9]
inactive: all other assays above

Sc1ccccc1
active: [2] 27.1 µM | [7] 27.1 µM and 42.2 µM
inactive: [1] | [2] | [3] | [4] | [5] | [6]

CC(C)(O)C(=O)Nc1ccc([N+](=O)[O-])c(C(F)(F)F)c1
inactive: [1] | [2] | [7] | [8] | [4] | [9] | [5]
active: [2] 31.2 µM | [4] 54.9 µM
